# An excerpt weighted towards active compounds, which were near 21% of everything screened.
# HCMV antiviral = blocks human cytomegalovirus replication | hit rate 4.5% among 410,000 | HFF cells, HCMV-luciferase reporter, 72 h; stronger effect = lower value | activity change, negative = inhibition, % at 57.5 µM | AID 1259415; in the data active = activity change below about -60%; inconclusive = no clear call, values can overlap the other calls; inactive = above about -39%; also: % is scaled to controls: 0 for no effect and ±100 for the full control effect
#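 After 16 h attachment at 37C, HFF cells received test compound and HCMV-luciferase (1 PFU/cell); reporter luminescence read 72 h later, data normalized against buffer-only and known inhibitor Salinomycin.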
# HCV inh = inhibitors of hepatitis C virus infection; Huh7.5.1 HCVcc-Cre infection, luciferase reporter, 44 h; Potency, µM (series often up to 41.8 µM), for the others: at the highest dose activity change, negative = inhibition, hits mostly inhibitors; hit rate 3.4% among 340,000; also: potency is read from the fitted curve at half-maximal effect; % is scaled to controls: 0 for no effect and ±100 for the full control effect
#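 A cell-based infection assay in which seeded cells (1,000 per well) receive test compound after 4 h, are inoculated with HCVcc-Cre at approximately 0.5 moi, and are incubated 44 h before luminescence detection.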
# Pf growth 48h = P. falciparum growth inhibition at 48 hours (one generation) | P. falciparum luciferase growth in erythrocytes, 48 h | Potency, µM (highest dose often 28.7 µM), inactives show at the highest dose activity change, negative = inhibition, actives largely listed as inhibitors | hit rate 5.9% among 310,000 | AID 504832; also: potency is read from the fitted curve at half-maximal effect; % is scaled to controls: 0 for no effect and ±100 for the full control effect
#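 Luciferase-expressing parasites in RBCs, 2% Hct / 0.1% parasitemia final; RPMI 1640 + 0.5% Albumax; 37 C, 5% CO2, one generation; luminescence read-out, lower signal = inhibition.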
# Pf growth 96h = P. falciparum growth inhibition at 96 hours; P. falciparum luciferase reporter growth, 96 h; Potency, µM (highest dose often 28.7 µM), for inactives: at the top dose activity change, negative = inhibition, hits mostly inhibitors; hit rate 6.9% among 320,000; AID 504834; also: potency is read from the fitted curve at half-maximal effect; % is scaled to controls: 0 for no effect and ±100 for the full control effect
#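 P. falciparum expressing integrated firefly luciferase grown in erythrocytes (2% hematocrit, 0.05% parasitemia final) with compounds for 96 hours at 37 C, 5% CO2. Growth inhibition read as loss of luminescence after adding luciferase detection reagent.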
# Shiga toxin inh = inhibitors of Shiga toxin in Vero cells. hit rate 9.2% among 290,000. Vero cells, Shiga toxin protein synthesis inhibition reporter. inhibition, % at 38.7 µM; in the data active = inhibition mostly above about 28%, no sharp cut-off; inactive = mostly below about 43%; also: 0% is about no effect
# CHX counter = counter-screen hit for Shiga toxin inhibitors, cycloheximide. AID 2314. cell reporter, cycloheximide protein synthesis inhibition counterscreen. hit rate 12% among 300,000. max response, %; in the data active = max response mostly above about 13%, no sharp cut-off; inactive = mostly below about 14%; also: read at 38.3 µM for the half of the compounds with a filed dose; 0% is about no effect
# * marks the source's active call; other numbers are inactive results; ? = inconclusive; · = no result shown; [ ] = remark or other dose. Unless noted, calls follow the shape of the dose curve; as a rule, active = well fitted inhibition curve with a large enough effect; inconclusive = small, poorly fitted or top-dose-only effect, or another doubt; inactive = no such curve, though single readings can be large or run the other way.
SMILES,HCMV antiviral,HCV inh,Pf growth 48h,Pf growth 96h,Shiga toxin inh,CHX counter
Cc1c(C(=O)Nc2cnn(C(C)(C)C(=O)NCc3ccco3)c2)oc2ccccc12,35.0,·,·,·,·,·
COC(=O)c1ccc(C2c3c(oc4cc(C)c(C)cc4c3=O)C(=O)N2c2ccccn2)cc1 (stereo not given),-3.7,·,·,·,·,·
CCSc1nc(N2CCOCC2)c2c(c1C#N)CCCC2,-40.0,-20.5%,-6.1%,-28.8%,-21.1,-5.5
COC12C(COC(N)=O)C3=C(C(=O)C(C)=C(N)C3=O)N1CC1C2N1C (stereo not given),-104.9*,?,0.928µM*,?,1.5,-0.9
CC(C)c1ccc(NC(=O)Nc2nc(C(N)COCc3ccccc3)cs2)cc1 (stereo not given),-95.0*,·,·,·,·,·
COc1c(OC)c(O)c2c(=O)cc(-c3c(O)cccc3O)oc2c1OC,42.3,?,?,?,43.4,17.5*
CN(C(=O)Oc1ccc(C(C)(C)C)cc1)c1ccccc1,26.7,?,?,?,59.1*,18.9*
Cc1cccc(-n2ncc3c(N4CCOCC4)ncnc32)c1,30.2,-17.1%,64.3%,16.4%,-10.9,15.4*
Cc1ccc(C(=O)COC(=O)c2ccc3c(c2)C(=O)N(c2cccc4ncccc24)C3=O)cc1C,12.4,10.8%,15.3%,-0.2%,-14.6,-4.0
O=C(O)CCn1nnc(-c2ccccc2)n1,7.8,20.7%,17.6%,43.8%,-16.1,-2.8
COc1cc2cc(Br)cc(Br)c2nc1C,-9.7,11.2µM*,·,0.9%,-7.9,-2.1
Cc1cccc(OCC(=O)N(Cc2cccc(Cl)c2)Cc2ccco2)c1C,-8.3,·,·,·,·,·
CCC(=O)c1c[nH]c(C(=O)NCc2ccccc2OC)c1,55.8,-19.6%,-0.8%,5.7%,-11.3,-3.7
CCn1c(CNC(=O)c2ccccc2F)cc2cc(C)ccc21,62.9,-12.6%,?,297.4%,13.5,14.5*
C/C(CCN1CCc2nc(-c3ccccc3)c(-c3ccccc3)cc2C1)=N\O[C@@H](C)c1cc(-c2c(C)cc(C)cc2C)no1,·,?,?,13.1µM*,-2.6,-3.7
C[C@@H]1CN([C@@H](C)CO)C(=O)c2cc(Br)cnc2O[C@@H]1CN(C)Cc1ccccn1,8.5,·,·,·,·,·
C/C(=N\NC(=O)c1cc(C)nc2ccccc12)c1ccco1,-20.1,11.6%,?,-41.9%[5.75 µM],1.3,-1.5
COc1ccc(-c2coc3cc4oc(=O)c5ccccc5c4cc23)cc1F,-84.5*,?,27.7%,-8.9%,-7.4,-8.2
Cc1ccc(C2c3[nH]c4ccccc4c3C[C@H]3C(=O)N(c4ccccc4C(=O)NCCN4CCOCC4)C(=O)N23)cc1 (stereo not given in full),-20.0,-23.0%,14.7µM*,?,0.5,-2.2
CCc1ccc(C(=O)c2cn(CC(=O)Nc3cc(OC)cc(OC)c3)c3ccc(CC)cc3c2=O)cc1,-15.9,·,·,·,·,·
Cc1ccc(/C=C2\SC(=S)N(/N=C/c3cc([N+](=O)[O-])ccc3O)C2=O)o1,·,2.2%,?,?,23.7,19.3*
Cc1ccc(C(=O)N/C(=C/C=C\c2ccccc2)C(=O)NCc2ccco2)cc1,-17.0,-3.3%,-20.5%,0.4%,34.5,17.3*
CCS(=O)(=O)CCSc1nc2ccccc2o1,2.2,-0.9%,1.9%,64.3%,-9.5,-1.2
COc1ccc(/C=C/c2c(-c3ccc(OC)cc3)oc3ccccc23)cc1,11.0,5.6%,?,?,-3.7,-1.3
Cc1cc(OCCn2cnc3ccccc3c2=O)ccc1[N+](=O)[O-],25.6,4.3%,15.3%,-17.3%,-5.0,1.7
COc1cccc(N/C(SCc2ccccc2C)=C(/C#N)C(=O)NCc2cccs2)c1,-80.3*,-24.5%,?,2.08µM*,10.0,0.8
COc1ccc(-c2cc(=O)c3c(O)c(OC)c(OC)c(OC)c3o2)cc1,40.2,?,·,·,·,·
O=C(NCCCN1CCOCC1)c1ccccc1N1C(=O)[C@@H]2Cc3c([nH]c4ccccc34)C(c3cccc(Cl)c3)N2C1=O (stereo not given in full),16.8,-8.6%,?,9.28µM*,1.4,-4.1
CN1C(=O)CSc2ccc(NC(=O)N3CCN(c4ccccn4)CC3)cc21,-18.4,?,?,-21.2%,4.4,-4.5
CC(=O)NC(NC(=S)Nc1ccc(N=Nc2ccccc2C)cc1C)C(Cl)(Cl)Cl (stereo not given),24.6,?,?,89.2%,113.7*,29.4*
